{"source": "ChEMBL document CHEMBL4513216", "about": "“Probing the Open Global Health Chemical Diversity Library for Multistage-Active Starting Points for Next-Generation Antimalarials” (ACS Infect Dis, 2020)", "note": "The campaign covered roughly 69,000 compounds. About 8,600 (12%) showed an effect of 50% or more. The entries come from a sample that favours strong results as a whole.", "data": [{"test_system": "Plasmodium berghei", "test": "Screen against P. berghei liver stage (PbLuc), transformed with Luciferase, at 10uM", "type": "functional, HepG2", "conditions": "tested at 10 uM", "units": {"INHIBITION": "%"}, "values": [{"smiles": "CCN(CC1CCCN(CCc2cccc(OC)c2)C1)C(=O)CN(C)C", "note": "(configuration not stated)", "INHIBITION": 16}, {"smiles": "CCN(Cc1cc(F)ccc1Cl)C1CCS(=O)(=O)C1", "note": "(configuration not stated)", "INHIBITION": 12.1}, {"smiles": "Cc1nc(C)n(CC2CCCN(CCC(=O)NC3CCCC3)C2)n1", "note": "(configuration not stated)", "INHIBITION": -8.11}, {"smiles": "Cc1ncc(C(=O)N2CC(C(=O)N3CCCCCC3)C2)c(C)n1", "INHIBITION": 27.7045}, {"smiles": "COc1ccc(-c2n[nH]cc2CN(C)Cc2nnc(C)o2)c(F)c1", "INHIBITION": 23.8}, {"smiles": "CC(C)[C@@H]1CN(C(=O)C2(c3ccccc3)CCN(C)CC2)C[C@H]1C(=O)O", "INHIBITION": 64}, {"smiles": "Cc1noc(C)c1-c1n[nH]c2c1CN(S(=O)(=O)c1cccs1)CC2", "INHIBITION": 61.8}, {"smiles": "CCN(Cc1ccc2cccc(O)c2n1)CC1CCCO1", "note": "(configuration not stated)", "INHIBITION": -13.5}, {"smiles": "COc1cc(NC2CCS(=O)(=O)C2)ncn1", "note": "(configuration not stated)", "INHIBITION": 33.7}, {"smiles": "N#Cc1cnc(NCc2cccc(C(=O)N3CCCC3)c2)c(Cl)c1", "INHIBITION": 57.5}, {"smiles": "Cc1cnn(CCNCc2nc(-c3ccccn3)no2)c1", "INHIBITION": -50.5}, {"smiles": "Cc1noc(C)c1CN1C[C@H]2CC[C@@H](C1)N(Cc1cc(F)cc(F)c1)C2", "INHIBITION": 0.818}, {"smiles": "O=C(C1CCCO1)N1CCC(Cn2cc(C3CCCC3)nn2)CC1", "note": "(configuration not stated)", "INHIBITION": 34.2}, {"smiles": "CC(C)C(=O)NC1CCCc2nc(N3CCOCC3)ncc21", "note": "(configuration not stated)", "INHIBITION": 18.3}, {"smiles": "COC(=O)CC1CCN(C(=O)c2ccc(C)cc2)CC1", "INHIBITION": 28.7}, {"smiles": "CN(C)C(=O)C1CN(Cc2cscn2)CCN(S(C)(=O)=O)C1", "note": "(configuration not stated)", "INHIBITION": 37}, {"smiles": "O=C(c1ccncc1F)N1CCc2ncnc(C3CC3)c2CC1", "INHIBITION": -2.72}, {"smiles": "CC(=O)N1CCCN(C(=O)Nc2ccccc2N2CCOC2=O)CC1", "INHIBITION": 1.37}, {"smiles": "COCCNC(=O)C[C@@H]1COC[C@H]2CN(CC3CCOCC3)C[C@@H]12", "INHIBITION": 36.7}, {"smiles": "CN(C)c1nc(CNC(=O)N[C@H](CO)c2ccccc2)cs1", "INHIBITION": -42}, {"smiles": "CCOCCCNC(=O)CCSCc1csc(C)n1", "INHIBITION": 63.8}, {"smiles": "O=C(c1ccc(NCc2cccc(F)c2)cc1)N1CCCC1", "INHIBITION": -16.1}, {"smiles": "O=C(c1ccc(=O)[nH]c1)N1CCC(Oc2cccc(C(F)(F)F)c2)CC1", "INHIBITION": 50.1}, {"smiles": "Cc1ccc(C(=O)NS(=O)(=O)c2c(Cl)cccc2Cl)c(=O)[nH]1", "INHIBITION": 19.4}, {"smiles": "CN(Cc1nc(CC2CC2)no1)CC1COc2ccccc2O1", "note": "(configuration not stated)", "INHIBITION": 29.6}, {"smiles": "Cc1cccc(CN2C(=O)C[C@@H]3[C@@H]2CCN3Cc2ccsc2)n1", "INHIBITION": 46.9}, {"smiles": "COCCN(C)C(=O)Nc1ccc2c(ccn2CC(=O)N(C)C)c1", "INHIBITION": 19.73}, {"smiles": "Cc1cnn(CC(C)NCC(=O)NCCOc2ccccc2)c1", "note": "(configuration not stated)", "INHIBITION": -0.96}, {"smiles": "CN(C)C(=O)CCS(=O)(=O)Cc1cc(Cl)c2c(c1)OCO2", "INHIBITION": 44.3}, {"smiles": "O=C(N1CCCC1)N1CCC[C@]2(C[C@@H](OCc3ccncc3)CO2)C1", "INHIBITION": 53.9}, {"smiles": "O=C(Nc1nccs1)NC1CCN(CC2CCCC2)CC1", "INHIBITION": 21.45}, {"smiles": "Cc1cnc(CN2CC=C(c3c[nH]c4ncccc34)CC2)o1", "INHIBITION": 44.9}, {"smiles": "CCc1nc(CC(=O)N2CCCCC2Cn2cccn2)cs1", "note": "(configuration not stated)", "INHIBITION": 62.6}, {"smiles": "COc1ccc(Br)cc1SCCCS(C)(=O)=O", "INHIBITION": 12.8}, {"smiles": "CCOc1ccc(Cl)c(C(=O)N2CCN(c3ncccn3)CC2)n1", "INHIBITION": 1.78}, {"smiles": "CCN(CCn1cccn1)Cc1nc(-c2cc(F)ccc2F)oc1C", "INHIBITION": 26.1}, {"smiles": "Cc1ccc(NC2CCN(C(=O)c3cc4c(s3)CCC4)CC2)nn1", "INHIBITION": -11.4}, {"smiles": "CN(CCn1ccc2ccccc21)C(=O)Cc1nnn[nH]1", "INHIBITION": 62.8}, {"smiles": "Cc1ccc(S(=O)(=O)N2CCCC(c3n[nH]cc3C(=O)N(C)C)C2)cc1", "note": "(configuration not stated)", "INHIBITION": 11.8}, {"smiles": "CCOCC1CN(C(=O)c2cnoc2C)Cc2cn(C)nc21", "note": "(configuration not stated)", "INHIBITION": 51.2}, {"smiles": "Cc1ccccc1C(C(=O)N(C)CCc1cnn(C)c1)N(C)C", "note": "(configuration not stated)", "INHIBITION": 31.7}, {"smiles": "CC(N)C(=O)N1CCC(Oc2cccc(C(F)(F)F)c2)CC1", "note": "(configuration not stated)", "INHIBITION": 26.6}, {"smiles": "CCNC(=O)Nc1ncc(-c2cccnc2)s1", "INHIBITION": 4.41}, {"smiles": "CS(=O)(=O)N1Cc2ccccc2CC2(CCN(Cc3ccncc3)C2)C1", "note": "(configuration not stated)", "INHIBITION": 38.3}, {"smiles": "CC(C)(C(=O)O)S(=O)(=O)c1ccc(Br)cc1", "INHIBITION": 4.82}, {"smiles": "Cc1ncsc1C(=O)NCc1cccs1", "INHIBITION": 35.8}, {"smiles": "O=C(NCCc1c[nH]c2ccccc12)C1CCC(Cn2cnnn2)CC1", "note": "(configuration not stated)", "INHIBITION": -65.9}, {"smiles": "Cc1nccn1C1CCCN(C(=O)c2cccc(OCC(N)=O)c2)C1", "note": "(configuration not stated)", "INHIBITION": -0.219}, {"smiles": "Cc1cc(C)nc(C2CCN(c3ccncn3)C2)n1", "note": "(configuration not stated)", "INHIBITION": 36.9}, {"smiles": "CCc1cc(N[C@@H]2CC[C@@H](N)C2)n2nc(C)c(C)c2n1", "INHIBITION": -42.8}, {"smiles": "Cc1cnc(N2CC3(CCN(C(=O)c4cccnc4)C3)C2)nc1", "INHIBITION": 22.2}, {"smiles": "Cc1cc(OC(F)F)c(C(=O)N2CC[C@H](O)C2)s1", "INHIBITION": 3.58}, {"smiles": "CC(=O)N1CCN(Cc2cccs2)CC2(CC(=O)N(C)C2)C1", "note": "(configuration not stated)", "INHIBITION": -2.35}, {"smiles": "Cc1ccc(C(=O)NC2CCCN(S(C)(=O)=O)C2)c(=O)[nH]1", "note": "(configuration not stated)", "INHIBITION": 19.7}, {"smiles": "FC(F)Oc1ccc(CN2CCOC3(CCOCC3)C2)cc1Cl", "INHIBITION": 38}, {"smiles": "COc1ccccc1CN(C)c1nc2c(cnn2C)c(=O)[nH]1", "INHIBITION": 27.9}, {"smiles": "Cc1cc(C(=O)N(C)Cc2ccoc2)c(NC(=O)C(C)(C)C)s1", "INHIBITION": -28.9}]}]}
